Potency data for 38 compounds are collected here from PubChem BioAssay AID1508622 (National Center for Advancing Translational Sciences (NCATS), 2021).

Calls of active or inactive are those of the source. Entries that show only a call come without a potency. Calls come from the whole dose curve; as a rule, active = well fitted activation curve with a large enough effect; inconclusive = small, poorly fitted or top-dose-only effect; inactive = no such curve, though single readings can be large or run the other way.

A short description of this assay: Confirmatory qHTS for Identification of Small Molecule Activators of Huntingtin-Antisense Promoter Activity. As to conditions: HEK293 HTT-AS promoter firefly luciferase reporter, 24 h; series mostly up to 57.5 µM. The method, boiled down:
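HEK293 luciferase reporter cells, 2,500/well, cultured 24 h, then exposed to compounds at up to 57.5 uM final for 24 h at 37C. Firefly luciferase luminescence read; normalized to vehicle (0%) and zero RLU (-100%).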
In the case of `Cc1ccccc1OCC(=O)NCC(c1ccc(Cl)cc1)N1CCOCC1` (stereo not drawn), the Potency result is “inactive”.
For the compound `Cn1c(=O)n(C)c2cc(NS(=O)(=O)c3ccc(C(C)(C)C)cc3)c(NCc3ccccc3)cc21`, the Potency result was “inactive”.
Take `CCCCN1C(C(=O)c2ccccc2)=C(OC(C)=O)c2ccccc2S1(=O)=O`: the Potency result was “inactive”.
Next, `O=C(c1ccc2c(c1)CCN2S(=O)(=O)c1ccc(Cl)cc1)N1CCN(c2ccccc2F)CC1`: “inactive”.
For the compound `COc1ccc(NS(=O)(=O)c2ccc3c(c2)CCCN3C(=O)C2CCC2)cc1OC`, the Potency entry was “inactive”.
For the compound `COc1ccccc1CNC(=O)c1ccc(N2CCCC2)c(NC(=O)NCc2ccc(C)cc2)c1`, the Potency result is “inactive”.
For `COc1ccc(Cn2c(SCc3ccc(C(=O)NC4CCCC4)cc3)nc3ccncc32)cc1`, the Potency entry was “inactive”.
The entry for `Cc1ccc(NS(=O)(=O)c2ccc(-c3cnc(C4CC4)o3)cc2)cc1N(C)C` is “inactive”.
On to `O=C1CSC2(C(=O)N(Cc3cccc(C(F)(F)F)c3)c3ccccc32)N1c1ccc(F)c(F)c1` (stereo not drawn), for which the Potency result was “inactive”.
As to `COc1cc(NC(=O)Cn2c(=O)oc3cc(S(=O)(=O)N4CCCCCC4)ccc32)cc(OC)c1`, the Potency result was “inactive”.
On to `Cc1cccc(-n2nc(C)c(C(=O)Nc3cc(C)ccc3C)c2-n2cccc2)c1`, for which the Potency result is “inactive”.
As to `CN(C)CCNC(=O)C1CCN(Cc2cc3ccccc3n2Cc2ccccc2)CC1`, the Potency entry is “inactive”.
Take `COc1ccc(CCNC(=O)c2ccc3c(c2)CCN3S(=O)(=O)c2ccc(C)cc2)cc1OC`: the Potency entry was “inactive”.
With `COc1cc(OC)c(OC)cc1/C=C/c1nc2cc3ccccc3cc2c(=O)n1-c1ccc(F)c(Cl)c1`, the Potency result was “inactive”.
With `Cc1nc(-c2ccc(F)cc2)sc1CCNC(=O)c1ccc(C(C)(C)C)cc1`, the Potency result was “inactive”.
Take `CC(C)c1ccc(NC(=O)c2ccc(F)c(S(=O)(=O)N3CCc4ccccc43)c2)cc1`: the Potency entry was “inactive”.
As for `COc1ccc(NS(=O)(=O)c2ccc3c(c2)CCN3C(=O)C2CC2)cc1OC`, the Potency result was “inactive”.
The entry for `Cc1ccc(CN2CCCn3nc(C(=O)NCc4cc(C)ccc4C)cc3C2=O)cc1` is “inactive”.
On to `CCc1ccc(OCC(=O)NCC(c2ccc(Cl)cc2)N2CCOCC2)cc1` (stereo not drawn), for which the Potency entry was “inactive”.
With `Cc1ccc(Nc2cc(C)nc(-n3nc(C)cc3C)n2)cc1`, the Potency entry is “inactive”.
Take `Cc1cccc(CCNC(=O)c2c[nH]c3ccc(S(=O)(=O)Nc4ccccc4F)cc3c2=O)c1`: the Potency result is “inactive”.
The entry for `Cc1noc(/C=C/c2ccccc2F)c1S(=O)(=O)N1CCC(C(=O)Nc2ccc(C#N)cc2)CC1` is “inactive”.
As for `CCC(C(=O)NCCc1ccc(SC)cc1)n1nc(C)c2c(C)n(-c3ccc(C)cc3)nc2c1=O` (stereo not drawn), the Potency entry was “inactive”.
`CCN(C(=O)c1oc2ccc(S(=O)(=O)N3CCCCCC3)cc2c1C)c1ccccc1`: the Potency result was “inactive”.
For the compound `Cc1cccc(N2CCN(S(=O)(=O)c3cc(C(=O)Nc4ccc(Oc5ccccc5)cc4)ccc3F)CC2C)c1` (stereo not drawn), the Potency result was “inactive”.
On to `O=C(Nc1ccc(Oc2ccccc2)cc1)C1CCN(S(=O)(=O)c2ccccc2)CC1`, for which the Potency entry was “inactive”.
In the case of `COc1ccccc1NC(=O)CN1C(=O)C(C)(C)c2ccccc21`, the Potency entry is “inactive”.
For `COc1ccc(NC(=O)C(=O)NCC(c2cccnc2)N2CCc3ccccc3C2)cc1` (stereo not drawn), the Potency entry was “inactive”.
As for `Cc1ccc(-c2[nH]c3ccccc3c2SCCNC(=O)c2ccc(S(=O)(=O)N(C)C)cc2)cc1`, the Potency result was “inactive”.
Next, `CCCC(=O)Nc1nnc(SCc2cc(=O)c3ccc(C)cc3[nH]2)s1`: “inactive”; `Cc1ccc(NC(=O)c2c(Nc3ccccc3C)sc(C(=O)c3ccccc3)c2N)cc1`: “inactive”; `O=C(Nc1ccccc1)C1CCN(S(=O)(=O)c2ccc3[nH]c4c(c3c2)CCCCC4)CC1`: “inactive”.
Turning to `COc1ccccc1CNC(=O)c1oc2ccc(S(=O)(=O)N3CCCCC3)cc2c1C`, the Potency result was “inactive”.
On to `COc1ccc(CNC(=O)c2c(Nc3ccccc3C)sc(C(=O)c3ccccc3)c2N)cc1`, for which the Potency entry was “inactive”.
Next, `CCOCCCNC(=O)c1c[nH]c2ccc(S(=O)(=O)N(C)c3ccc(Cl)cc3F)cc2c1=O`: “inactive”; `COc1ccc(NC(=O)CSc2nc(-c3ccco3)cc(C(F)(F)F)n2)cc1OC`: “inactive”.
For the compound `COc1ccc(OC)c(CCNC(=O)C(C)n2nc(C)c3c(C)n(-c4ccc(C)cc4)nc3c2=O)c1` (stereo not drawn), the Potency entry was “inactive”.
`CCOC(=O)C1=C(CN2CCN(c3ccccc3F)CC2)NC(=O)NC1c1ccc(OC)cc1` (stereo not drawn): the Potency result was “inactive”.
